Data taken from PubChem BioAssay (EPA / NIEHS).
Values joined by “and” are separate entries in the source; they are usually repeats but may differ in a detail not shown here. Equal entries are not always repeated. Inconclusive results are not listed. Active and inactive are the calls of the source. The calls were made as follows, unless noted: active = hit-call score of the fitted dose curve at least 0.9, where 1 is the maximum; inactive = score below 0.9.

Key:
[1] = target: Retinoic acid receptor RXR-alpha (Homo sapiens) (UniProt P19793); experiment: ATG_RXRa_TRANS: Attagene TRANS-FACTORIAL HepG2 Assay for human Retinoid X Receptor alpha (RXRa) (AID 2283012; active = hit-call score of the fitted dose curve at least 0.9, where 1 is the maximum)
Procedure, shortened: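 Cells (HepG2) carried transiently transfected GAL4-responsive reporter units. Following a 24 h chemical incubation, reporter mRNA induction was read via RT-PCR fragment analysis; DMSO served as negative control and baseline.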

[2] = target: human Retinoid X Receptor beta (RXRb), RXRB (gene 6257) (UniProt P28702); experiment: ATG_RXRb_TRANS: Attagene TRANS-FACTORIAL HepG2 Assay for human Retinoid X Receptor beta (RXRb) (AID 2283013; active = hit-call score of the fitted dose curve at least 0.9, where 1 is the maximum)
Procedure, shortened: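 Multiplexed TRANS reporter assay in HepG2; 24 h dosing; reporter mRNA by RT-PCR/CE fluorescence; gain-of-signal relative to DMSO.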

[3] = target: human Thyroid Receptor alpha (THRa1), THRA (gene 7067) (UniProt P10827); experiment: ATG_THRa1_TRANS: Attagene TRANS-FACTORIAL HepG2 Assay for human Thyroid Receptor alpha (THRa1) (AID 2283014; active = hit-call score of the fitted dose curve at least 0.9, where 1 is the maximum)
Procedure, shortened: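 HepG2 cells transiently transfected with multiplexed GAL4-UAS reporter units for exogenous chimeric THRa1-Gal4; reporter mRNA measured 24 h after dosing by RT-PCR, 6-FAM labelling, HpaI digestion and capillary electrophoresis. Gain-of-signal fitted versus DMSO baseline.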

[4] = read-out: E-selectin (Homo sapiens) (UniProt P16581); experiment: BSK_3C_Eselectin: BioMAP Diversity Plus: 3C Assay for Eselectin Biomarker Activity (AID 2283015); conditions: primary human endothelial cells (HUVEC); actives raise or lower the signal;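 as to outcome: cell surface E-selectin protein quantified by ELISA 24 h after dosing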
Procedure, shortened: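 Primary human umbilical vein endothelial cells (3C system) were dosed with chemical and cell-surface E-selectin measured by ELISA 24 h later. Bidirectional curve fitting used DMSO as negative control and baseline.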

[5] = read-out: Interleukin-1 alpha (IL1a), IL1A (gene 3552); experiment: BSK_BE3C_IL1a: BioMAP Diversity Plus: BE3C Assay for Interleukin-1 alpha (IL1a) Biomarker Activity (AID 2283016); conditions: primary human bronchial epithelial cells; actives raise or lower the signal
Procedure, shortened: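 Cultures of primary human bronchial epithelial cells receive test chemical. After 24 h, IL-1a is quantified by ELISA, while parallel wells are fixed in TCA and SRB-stained for total protein. Changes in either direction are fitted relative to DMSO.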

[6] = read-out: Monocyte Chemoattractant Protein-1 (MCP1), CCL2 (gene 6347); experiment: BSK_3C_MCP1: BioMAP Diversity Plus: 3C Assay for Monocyte Chemoattractant Protein-1 (MCP1) Biomarker Activity (AID 2283017); conditions: primary human endothelial cells (HUVEC); actives raise or lower the signal
Procedure, shortened: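 Primary human umbilical vein endothelial cells (3C system) were exposed to test chemical for 24 h, after which MCP-1 was quantified by ELISA. Activity was fitted bidirectionally against DMSO as negative control and baseline.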

[7] = read-out: Monocyte Chemoattractant Protein-1 (MCP1), CCL2 (gene 6347); experiment: BSK_4H_MCP1: BioMAP Diversity Plus: 4H Assay for Monocyte Chemoattractant Protein-1 (MCP1) Biomarker Activity (AID 2283018); conditions: primary human endothelial cells (HUVEC); actives raise or lower the signal
Procedure, shortened: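 Readout: MCP-1 ELISA on compound-treated HUVEC, sampled 24 h post-dosing. Baseline and negative control DMSO; bidirectional fit. Overt toxicity checked alongside by sulforhodamine B protein staining at time of biomarker measurement.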

[8] = read-out: Human Leukocyte Antigen - DR isotype (HLADR), HLA-DRA (gene 3122); experiment: BSK_3C_HLADR: BioMAP Diversity Plus: 3C Assay for Human Leukocyte Antigen - DR isotype (HLADR) Biomarker Activity (AID 2283019); conditions: primary human endothelial cells (HUVEC); actives raise or lower the signal;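 as to outcome: ELISA of cell-surface HLA-DR on HUVEC 24 h after dosing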
Procedure, shortened: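 Primary human umbilical vein endothelial cells (3C system) were dosed with compound and cell-surface HLA-DR was quantified by ELISA at 24 h. Activity was fitted bidirectionally against DMSO as negative control and baseline.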

[9] = read-out: Interleukin-8 (IL8), CXCL8 (gene 3576); experiment: BSK_3C_IL8: BioMAP Diversity Plus: 3C Assay for Interleukin-8 (IL8) Biomarker Activity (AID 2283020); conditions: primary human endothelial cells (HUVEC); actives raise or lower the signal
Procedure, shortened: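 Human vascular endothelial cells (umbilical vein) in the 3C system; IL-8 level detected by ELISA at 24 h post-dose, with DMSO as baseline.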

[10] = read-out: Monokine induced gamma interferon (MIG), CXCL9 (gene 4283); experiment: BSK_3C_MIG: BioMAP Diversity Plus: 3C Assay for Monokine induced gamma interferon (MIG) Biomarker Activity (AID 2283021); conditions: primary human endothelial cells (HUVEC); actives raise or lower the signal;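 as to AC50: MIG protein level measured by immunoassay in the treated endothelial cultures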
Procedure, shortened: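 After 24 h of treatment, human umbilical vein endothelial cultures (3C system) had their MIG biomarker level determined by ELISA, with DMSO serving as negative control.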

Retinoic acid receptor RXR-alpha (Homo sapiens), sequence (P19793 whole entry, looked up, the tested form may be a part): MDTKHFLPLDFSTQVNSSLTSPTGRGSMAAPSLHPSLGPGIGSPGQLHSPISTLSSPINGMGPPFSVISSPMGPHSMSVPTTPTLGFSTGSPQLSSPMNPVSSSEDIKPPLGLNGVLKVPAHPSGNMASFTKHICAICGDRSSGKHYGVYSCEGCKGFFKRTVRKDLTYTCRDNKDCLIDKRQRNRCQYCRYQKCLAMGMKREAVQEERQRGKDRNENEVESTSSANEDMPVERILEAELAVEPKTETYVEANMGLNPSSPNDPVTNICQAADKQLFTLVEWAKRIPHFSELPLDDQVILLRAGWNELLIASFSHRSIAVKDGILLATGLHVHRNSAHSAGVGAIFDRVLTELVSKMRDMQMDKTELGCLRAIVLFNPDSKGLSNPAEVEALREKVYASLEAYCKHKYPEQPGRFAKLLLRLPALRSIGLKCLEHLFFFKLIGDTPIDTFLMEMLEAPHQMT
human Thyroid Receptor alpha (THRa1), THRA (gene 7067), sequence (P10827 whole entry, looked up, the tested form may be a part): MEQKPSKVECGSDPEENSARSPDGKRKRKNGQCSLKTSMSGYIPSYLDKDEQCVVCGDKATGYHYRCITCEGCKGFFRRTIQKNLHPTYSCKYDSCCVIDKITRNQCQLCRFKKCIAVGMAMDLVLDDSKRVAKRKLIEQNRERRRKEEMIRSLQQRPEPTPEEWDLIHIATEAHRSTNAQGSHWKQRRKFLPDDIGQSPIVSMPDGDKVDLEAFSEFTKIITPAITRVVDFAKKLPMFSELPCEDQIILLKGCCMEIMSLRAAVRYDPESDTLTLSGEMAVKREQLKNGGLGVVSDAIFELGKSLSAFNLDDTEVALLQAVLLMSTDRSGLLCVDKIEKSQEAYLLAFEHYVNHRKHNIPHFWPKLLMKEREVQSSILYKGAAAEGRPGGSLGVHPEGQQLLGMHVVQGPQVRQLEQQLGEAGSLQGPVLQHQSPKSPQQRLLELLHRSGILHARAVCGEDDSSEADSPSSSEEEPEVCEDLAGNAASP
E-selectin (Homo sapiens), sequence (P16581 whole entry, looked up): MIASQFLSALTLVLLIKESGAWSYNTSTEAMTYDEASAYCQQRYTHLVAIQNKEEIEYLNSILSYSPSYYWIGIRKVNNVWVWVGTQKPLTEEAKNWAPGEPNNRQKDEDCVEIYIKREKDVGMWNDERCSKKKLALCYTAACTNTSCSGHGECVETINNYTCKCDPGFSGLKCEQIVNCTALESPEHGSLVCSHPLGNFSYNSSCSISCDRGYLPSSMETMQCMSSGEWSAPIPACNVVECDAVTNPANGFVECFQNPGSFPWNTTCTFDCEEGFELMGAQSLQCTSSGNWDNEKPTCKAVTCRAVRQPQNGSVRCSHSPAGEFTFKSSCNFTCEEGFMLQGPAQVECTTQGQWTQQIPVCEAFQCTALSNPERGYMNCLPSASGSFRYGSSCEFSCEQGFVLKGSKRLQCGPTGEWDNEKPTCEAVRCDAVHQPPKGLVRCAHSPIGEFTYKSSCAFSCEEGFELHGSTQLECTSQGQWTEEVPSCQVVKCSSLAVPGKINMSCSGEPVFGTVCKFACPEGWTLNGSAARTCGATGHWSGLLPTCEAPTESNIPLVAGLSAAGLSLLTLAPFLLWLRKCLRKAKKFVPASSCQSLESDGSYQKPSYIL
human Retinoid X Receptor beta (RXRb), RXRB (gene 6257), sequence (P28702 whole entry, looked up): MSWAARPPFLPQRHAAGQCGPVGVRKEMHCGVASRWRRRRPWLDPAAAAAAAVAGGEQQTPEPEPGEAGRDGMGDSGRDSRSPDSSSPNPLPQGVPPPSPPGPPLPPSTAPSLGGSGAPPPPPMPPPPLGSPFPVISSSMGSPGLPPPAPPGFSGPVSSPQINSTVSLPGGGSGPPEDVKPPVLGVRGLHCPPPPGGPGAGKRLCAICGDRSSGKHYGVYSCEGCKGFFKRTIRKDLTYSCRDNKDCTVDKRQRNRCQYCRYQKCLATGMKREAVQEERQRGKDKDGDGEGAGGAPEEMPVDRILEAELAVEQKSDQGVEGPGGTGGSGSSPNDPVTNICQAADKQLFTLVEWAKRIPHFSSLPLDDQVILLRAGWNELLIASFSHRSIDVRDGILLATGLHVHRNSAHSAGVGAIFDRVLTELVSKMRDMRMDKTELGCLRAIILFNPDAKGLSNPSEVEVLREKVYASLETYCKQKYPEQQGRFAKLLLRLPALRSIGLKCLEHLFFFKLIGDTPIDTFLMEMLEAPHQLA

## Oc1cc(Cl)c(Cl)cc1Cl
[1]
  outcome: inactive
[2]
  AC50: 151 µM (active)
[3]
  outcome: inactive
[4]
  AC50: 35.4 µM (active)
[5]
  outcome: inactive
[6]
  AC50: 33.3 µM (active)
[7]
  AC50: 20 µM (active)
[8]
  AC50: 16.8 µM (active)
[9]
  AC50: 31.7 µM (active)
[10]
  outcome: inactive

## COc1ccccc1N
[1]
  outcome: inactive
[2]
  outcome: inactive
[3]
  outcome: inactive
[4]
  outcome: inactive
[5]
  outcome: inactive
[6]
  outcome: inactive
[8]
  outcome: inactive
[9]
  outcome: inactive
[10]
  outcome: inactive

## [Cl][Sn]([c]1ccccc1)([c]1ccccc1)[c]1ccccc1
[1]
  AC50: 0.233 µM (active)
[2]
  AC50: 0.000965 µM (active)
[3]
  outcome: inactive
[4]
  AC50: 0.154 µM (active)
[5]
  AC50: 0.126 µM (active)
[6]
  AC50: 0.292 µM (active)
[8]
  AC50: 0.0817 µM (active)
[9]
  AC50: 0.298 µM (active)
[10]
  AC50: 0.436 µM (active)

## Brc1c(Br)c(Br)c(Oc2c(Br)c(Br)c(Br)c(Br)c2Br)c(Br)c1Br
[1]
  outcome: inactive
[2]
  outcome: inactive
[3]
  outcome: inactive

## CC1(C)[C@H](C(=O)O[C@H](C#N)c2cccc(Oc3ccccc3)c2)[C@@H]1/C=C(\Cl)C(F)(F)F
[1]
  outcome: inactive
[2]
  outcome: inactive
[3]
  outcome: inactive
[4]
  outcome: inactive
[5]
  outcome: inactive
[6]
  outcome: inactive
[7]
  AC50: 1.11 µM (active) and 4.07 µM (active)
[8]
  outcome: inactive
[9]
  outcome: inactive
[10]
  outcome: inactive

## Cc1cc(Cl)ccc1N
[1]
  outcome: inactive
[2]
  outcome: inactive
[3]
  outcome: inactive
[4]
  outcome: inactive
[5]
  outcome: inactive
[6]
  outcome: inactive
[7]
  outcome: inactive
[8]
  outcome: inactive
[9]
  outcome: inactive
[10]
  outcome: inactive

## COC(=O)c1cc(Oc2ccc(Cl)cc2Cl)ccc1[N+](=O)[O-]
[1]
  outcome: inactive
[2]
  outcome: inactive
[3]
  outcome: inactive

## CCOC(=O)CC(=O)CCl
[1]
  outcome: inactive
[2]
  outcome: inactive
[3]
  AC50: 100 µM (active)
[4]
  AC50: 20 µM (active)
[5]
  AC50: 20 µM (active)
[6]
  outcome: inactive
[7]
  outcome: inactive
[8]
  AC50: 28.1 µM (active)
[9]
  AC50: 3.97 µM (active)
[10]
  outcome: inactive

## c1ccc(-c2cccc(-c3ccccc3)c2)cc1
[1]
  outcome: inactive
[2]
  AC50: 7.98 µM (active)
[3]
  outcome: inactive
[4]
  AC50: 11.4 µM (active)
[5]
  AC50: 11.6 µM (active)
[6]
  AC50: 12.4 µM (active)
[7]
  AC50: 5.91 µM (active)
[8]
  AC50: 9.9 µM (active)
[9]
  AC50: 7.45 µM (active)
[10]
  outcome: inactive

## Oc1ccc(Cc2ccc(O)cc2)cc1
[1]
  outcome: inactive
[2]
  outcome: inactive
[3]
  outcome: inactive
[4]
  outcome: inactive
[5]
  outcome: inactive
[6]
  outcome: inactive
[8]
  outcome: inactive
[9]
  outcome: inactive
[10]
  outcome: inactive

## Cc1c([N+](=O)[O-])c(C)c([N+](=O)[O-])c(C(C)(C)C)c1[N+](=O)[O-]
[1]
  AC50: 9.15 µM (active)
[2]
  AC50: 1.12 µM (active)
[4]
  AC50: 20 µM (active)
[5]
  outcome: inactive
[6]
  outcome: inactive
[7]
  AC50: 20 µM (active)
[8]
  AC50: 26.9 µM (active)
[9]
  outcome: inactive
[10]
  outcome: inactive

## O=c1[nH]c(=O)n(Cl)c(=O)n1Cl
[1]
  outcome: inactive
[2]
  outcome: inactive
[3]
  outcome: inactive

## CCCCCCCCCCCCN(C)C
[1]
  outcome: inactive
[2]
  outcome: inactive
[3]
  outcome: inactive
[4]
  outcome: inactive
[5]
  outcome: inactive
[6]
  outcome: inactive
[8]
  outcome: inactive
[9]
  outcome: inactive
[10]
  outcome: inactive

## Oc1cccc(-c2ccccc2)c1
[1]
  outcome: inactive
[2]
  AC50: 36.6 µM (active)
[3]
  outcome: inactive
[4]
  AC50: 32 µM (active)
[5]
  outcome: inactive
[6]
  AC50: 30.6 µM (active)
[8]
  AC50: 32.9 µM (active)
[9]
  outcome: inactive
[10]
  outcome: inactive

## CC(C)(C)c1ccccc1O
[1]
  AC50: 100 µM (active)
[2]
  AC50: 10.6 µM (active)
[3]
  outcome: inactive
[4]
  outcome: inactive
[5]
  outcome: inactive
[6]
  outcome: inactive
[8]
  outcome: inactive
[9]
  outcome: inactive
[10]
  outcome: inactive

## O=C(O)COc1ccc(Cl)cc1
[1]
  outcome: inactive
[2]
  outcome: inactive
[3]
  outcome: inactive

## CN(C)C(=S)S
[1]
  outcome: inactive
[2]
  AC50: 27 µM (active)
[3]
  outcome: inactive
[4]
  outcome: inactive
[5]
  AC50: 29.6 µM (active)
[6]
  outcome: inactive
[7]
  outcome: inactive
[8]
  outcome: inactive
[9]
  outcome: inactive
[10]
  outcome: inactive

## OC(Cc1ccccc1Cl)(Cn1cncn1)C1(Cl)CC1 (stereo unspecified)
[1]
  outcome: inactive
[2]
  outcome: inactive
[3]
  outcome: inactive
[4]
  outcome: inactive
[5]
  outcome: inactive
[6]
  outcome: inactive
[8]
  outcome: inactive
[9]
  outcome: inactive
[10]
  outcome: inactive

## Nc1c(Oc2ccccc2)cc(O)c2c1C(=O)c1ccccc1C2=O
[1]
  outcome: inactive
[2]
  AC50: 17.4 µM (active)
[3]
  outcome: inactive
[4]
  outcome: inactive
[5]
  outcome: inactive
[6]
  outcome: inactive
[7]
  outcome: inactive
[8]
  outcome: inactive
[9]
  outcome: inactive
[10]
  outcome: inactive

## O=[N+]([O-])c1cccc2ccccc12
[1]
  outcome: inactive
[2]
  AC50: 100 µM (active)
[3]
  outcome: inactive
[4]
  outcome: inactive
[5]
  outcome: inactive
[6]
  outcome: inactive
[8]
  outcome: inactive
[9]
  outcome: inactive
[10]
  outcome: inactive

## O=[N+]([O-])c1ccc(Nc2ccccc2)cc1
[1]
  outcome: inactive
[2]
  AC50: 12.1 µM (active)
[3]
  outcome: inactive
[4]
  outcome: inactive
[5]
  outcome: inactive
[6]
  outcome: inactive
[8]
  outcome: inactive
[9]
  outcome: inactive
[10]
  outcome: inactive

## O=C1C=CC(=O)c2ccccc21
[1]
  outcome: inactive
[2]
  outcome: inactive
[3]
  outcome: inactive
[4]
  AC50: 4.15 µM (active)
[5]
  AC50: 3.75 µM (active)
[6]
  AC50: 3.04 µM (active)
[8]
  AC50: 2.14 µM (active)
[9]
  AC50: 5.23 µM (active)
[10]
  AC50: 6.7 µM (active)
